Screens as filed in PubChem BioAssay.
This is a sample that favours compounds with a hit; in the whole collection about 1.5% have one here.
GLD-1 RNA inh: GLD-1-TGE RNA interaction inhibition (C. elegans). hit rate 0.44% among 320,000. purified GLD-1 + fluorescein TGE RNA, fluorescence polarization. Q17339. inhibition, % at 5.96 µM. AID 2280;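 active means percent inhibition above a per-plate cutoff, the plate mean of test compounds plus 3 SD, cut at about 30% in these data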
BCLXL inh: Bcl-xL (human) inhibition. Q07817. GST-Bcl-xL / FITC-Bim BH3 peptide fluorescence polarization. inhibition, % at 10.9 µM. hit rate 0.7% among 320,000. AID 2129;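 active means inhibition above the mean of all tested compounds plus 3 SD, cutoff set per campaign, cut at about 30% in these data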;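 further: inhibitors lower millipolarization by displacing the labeled peptide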
MCL1 BIM primary: disrupts human MCL1 binding to BIM-BH3 peptide | GST-MCL1 / FITC-Bim-BH3 fluorescence polarization | hit rate 0.68% among 320,000 | inhibition, % at 10.9 µM | Q07820;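 active means inhibition above the mean inhibition of all tested compounds plus 3 SD, set per campaign, cut at about 40% in these data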;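 further: higher means more loss of mP so more displacement of Bim peptide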
Target sequence (Q07820 whole entry, looked up): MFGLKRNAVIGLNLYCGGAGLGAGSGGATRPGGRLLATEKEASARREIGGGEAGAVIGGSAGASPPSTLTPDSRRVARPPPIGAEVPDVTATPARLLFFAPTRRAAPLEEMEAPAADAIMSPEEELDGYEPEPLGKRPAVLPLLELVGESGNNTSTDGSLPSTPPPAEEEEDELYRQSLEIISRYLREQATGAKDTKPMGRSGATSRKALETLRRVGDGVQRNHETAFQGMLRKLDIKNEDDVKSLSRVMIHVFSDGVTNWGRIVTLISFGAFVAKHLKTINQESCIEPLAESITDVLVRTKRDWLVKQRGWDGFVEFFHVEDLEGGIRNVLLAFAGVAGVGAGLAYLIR
eLon inh: E. coli protease La inhibition | purified E. coli Lon protease, fluorescence polarization | AID 602123 | hit rate 0.42% among 360,000 | inhibition, % at 7.94 µM | P0A9M0; in the data active means inhibition above about 13%, passing the limit was not always enough
MEX-5 binding: C. elegans MEX-5 TCR-2 RNA binding activity; Q9XUB2; MEX-5/FITC-TCR2 RNA binding, fluorescence polarization; stronger effect = lower value; activity score (negative = inhibition of binding), % at 10 µM; hit rate 0.38% among 300,000; AID 1832;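 active means inhibition past about -25% in most replicates, and total fluorescence under double the plate's negative control median, limit read from the data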
EBV gp42 inh: inhibitors of Epstein-Barr virus glycoprotein 42; Fluorescence polarization binding assay, mP read-out; inhibition, % (tested at 21.74 µM); hit rate 0.42% among 220,000; in the data active means inhibition above about 50%
Target sequence (Q1HVG2 whole entry, looked up): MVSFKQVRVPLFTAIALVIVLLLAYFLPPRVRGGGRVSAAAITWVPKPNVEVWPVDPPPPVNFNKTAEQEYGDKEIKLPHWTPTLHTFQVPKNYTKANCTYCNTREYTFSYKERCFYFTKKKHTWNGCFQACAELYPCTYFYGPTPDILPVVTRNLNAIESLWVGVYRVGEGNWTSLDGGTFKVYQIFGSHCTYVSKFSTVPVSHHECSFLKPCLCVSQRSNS
Hits are given with their value.

Screening N#C/C(=C\c1sc(N2CCOCC2)nc1-c1ccccc1)C(=O)Nc1cccc2ccccc12 returned EBV gp42 inh 137.
Screening Cc1ccc(S(=O)(=O)N2CCCC2)cc1C(=O)N1CCC(C)CC1 returned GLD-1 RNA inh inactive, BCLXL inh inactive, MCL1 BIM primary inactive, eLon inh inactive and MEX-5 binding inactive.
O=C(O)CCCCCn1c(SCC(=O)c2ccc(O)c(O)c2)nc2ccsc2c1=O was read as GLD-1 RNA inh inactive, BCLXL inh inactive, MCL1 BIM primary inactive, eLon inh inactive, MEX-5 binding -27 and EBV gp42 inh inactive.
Screening CN(C)C1=NC(=O)/C(=C/c2ccc(-c3ccc(S(N)(=O)=O)cc3)o2)S1 returned GLD-1 RNA inh inactive, BCLXL inh inactive, MCL1 BIM primary inactive and MEX-5 binding -29.
Screening CC1(C)CC(=O)C2=C(C1)N(c1ccccc1)C(=O)C(C(=O)OCc1ccccc1)C2 (centres undefined) returned eLon inh inactive.
CCOC(=O)c1c(C)[nH]c(C)c1S(=O)(=O)NC(CC)CN1CCOCC1 (centres undefined) was read as GLD-1 RNA inh inactive, BCLXL inh inactive, MCL1 BIM primary inactive, eLon inh inactive and MEX-5 binding inactive.
Screening N#CC1=C2SCC(O)(c3ccccc3)N2C(=O)CC1c1ccccc1F (centres undefined) returned GLD-1 RNA inh inactive, BCLXL inh inactive, MCL1 BIM primary inactive, eLon inh inactive, MEX-5 binding inactive and EBV gp42 inh inactive.
Cc1[nH][nH]c(=O)c1C(c1ccc(O)c([N+](=O)[O-])c1)c1c(C)[nH][nH]c1=O was read as GLD-1 RNA inh inactive, BCLXL inh inactive, MCL1 BIM primary inactive, eLon inh inactive, MEX-5 binding -48 and EBV gp42 inh inactive.
`CN(Cc1ccc(C(C)(C)C)cc1)C(=O)Cc1ccc(S(=O)(=O)N2CCOCC2)s1` gave GLD-1 RNA inh inactive, BCLXL inh inactive, MCL1 BIM primary inactive and eLon inh inactive.
`COc1ccc(Nc2nc(=O)c3cc([N+](=O)[O-])ccc3s2)cc1` gave eLon inh inactive, MEX-5 binding inactive and EBV gp42 inh 61.
For Cc1cccn2c(=O)c3cc(C#N)c(=N)n(Cc4ccncc4)c3nc12 the results were GLD-1 RNA inh inactive, BCLXL inh inactive, MCL1 BIM primary inactive, MEX-5 binding inactive and EBV gp42 inh inactive.
`Cc1ccc(CNC(=O)c2ccc(S(=O)(=O)N3CCCCC3)cc2)cc1` gave eLon inh inactive.
CC(=O)c1ccc(S(=O)(=O)N2CCn3cccc3C2C)cc1 (centres undefined) was read as GLD-1 RNA inh inactive, BCLXL inh 43, MCL1 BIM primary 42 and eLon inh inactive.
For COc1ccc(NC(=O)N(CCc2ccccc2)Cc2cc3c(C)cc(C)cc3[nH]c2=O)cc1 the results were GLD-1 RNA inh inactive, BCLXL inh inactive, MCL1 BIM primary inactive, eLon inh inactive, MEX-5 binding inactive and EBV gp42 inh 59.
NC(=O)c1ccccc1Nc1nc2nc3ccccc3c(=O)n2cc1Br was read as GLD-1 RNA inh inactive, BCLXL inh 31, MCL1 BIM primary inactive, MEX-5 binding inactive and EBV gp42 inh inactive.
For CCn1cc(/C=C/c2cc[n+](C)cc2)c2ccccc21 the results were GLD-1 RNA inh 66, BCLXL inh 41, MCL1 BIM primary inactive, eLon inh inactive and MEX-5 binding inconclusive.
`CN(C)c1ccc(/C=N/N(CCC(=O)NC(C)(C)C)C2=NS(=O)(=O)c3ccccc32)cc1` gave GLD-1 RNA inh inactive, BCLXL inh inactive, MCL1 BIM primary inactive, eLon inh inactive and MEX-5 binding -53.
`CCCCc1ccc(/C=C2\C(=O)ON=C2c2ccccc2)s1` gave GLD-1 RNA inh inactive, BCLXL inh inactive, MCL1 BIM primary inactive, eLon inh inactive, MEX-5 binding -33 and EBV gp42 inh inactive.
Screening CCOC(=O)C1=C(CSc2nc3c(cc2C#N)CN(C)CC3)OC(N)=C(C#N)C1c1ccc(F)cc1 (centres undefined) returned GLD-1 RNA inh inactive, BCLXL inh 39, MCL1 BIM primary 43, eLon inh inactive, MEX-5 binding inactive and EBV gp42 inh inactive.
C/C(=N\Nc1ccc(Cl)c(C(=O)O)c1)c1cccs1 was read as GLD-1 RNA inh inactive, BCLXL inh inactive, MCL1 BIM primary inactive, eLon inh inactive, MEX-5 binding inactive and EBV gp42 inh inactive.
`CC(C)n1nnnc1SCC(=O)N1CCN(Cc2ccc3c(c2)OCCO3)CC1` gave GLD-1 RNA inh inactive, BCLXL inh inactive, MCL1 BIM primary inactive and eLon inh inactive.
For COc1ccc(/C=C2\SC(=S)N(CCCC(=O)Nc3ccccn3)C2=O)cc1OC the results were GLD-1 RNA inh inactive, BCLXL inh inactive, MCL1 BIM primary inactive, eLon inh inactive, MEX-5 binding inactive and EBV gp42 inh 76.
Screening Cc1ccc(C2C(C(=O)c3ccco3)=C(O)C(=O)N2c2nnc(C)s2)cc1 (centres undefined) returned GLD-1 RNA inh 34, BCLXL inh 31, MCL1 BIM primary inactive, eLon inh inactive, MEX-5 binding inactive and EBV gp42 inh 77.
For Cc1cc(C)cc(OCC(=O)OCC(=O)N2CCc3ccccc32)c1 the results were GLD-1 RNA inh inactive, BCLXL inh inactive, MCL1 BIM primary inactive, eLon inh inactive and MEX-5 binding inactive.
CC(C)CC1NC(=O)c2ccccc2-n2c1nc1ccc(F)cc1c2=O (centres undefined) was read as GLD-1 RNA inh inactive, BCLXL inh inactive and MCL1 BIM primary inactive.
`Cc1ncc(CO)c(/C=N/Nc2ccc(C(F)(F)F)cn2)c1O` gave GLD-1 RNA inh inactive, BCLXL inh 40, MCL1 BIM primary 43, eLon inh inactive and MEX-5 binding inactive.
Screening Cc1cc2ccccc2n1CCNC(=O)c1ccccc1 returned GLD-1 RNA inh inactive, BCLXL inh inactive, MCL1 BIM primary inactive, eLon inh inactive and EBV gp42 inh inactive.
For COc1ccc(OC)c(C2C3CN(C(C)C)CC=C3C(C#N)=C(N)C2(C#N)C#N)c1 (centres undefined) the results were GLD-1 RNA inh 52, BCLXL inh 87, MCL1 BIM primary 96, eLon inh inactive, MEX-5 binding -38 and EBV gp42 inh inactive.
`Cc1ccc(NC(=O)CCNS(=O)(=O)c2ccc3[nH]c(=O)oc3c2)c(Cl)c1` gave GLD-1 RNA inh inactive, BCLXL inh inactive, MCL1 BIM primary inactive, eLon inh inactive and MEX-5 binding inactive.
For O=C(Nc1c(-c2ccccc2)nc2ccccn12)c1ccccc1F the results were GLD-1 RNA inh inactive, BCLXL inh inactive, MCL1 BIM primary inactive, eLon inh inactive and MEX-5 binding inactive.
Screening CCn1c(SCC(=O)N2CCN(C)CC2)nc2c1c(=O)n(C)c(=O)n2C returned GLD-1 RNA inh inactive, BCLXL inh inactive, MCL1 BIM primary inactive, eLon inh inactive and MEX-5 binding inactive.
